From PubChem
Rows were chosen to be rich in hits. Some 3.8% of all compounds tested hit in one or more screens of this group.
ADAM10 inh: human ADAM10 inhibitors, primary screen, biochemical, QFRET, HTS. Disintegrin and metalloproteinase domain-containing protein 10 (Homo sapiens), O14672. recombinant ADAM10, EDANS/DABCYL FRET peptide cleavage, 3 h. inhibition, % at 7 µM. 370,000 compounds, 0.62% hits. AID 720582, 2013;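 active = inhibition above a per-campaign cutoff equal to the mean of compounds falling between control-based bounds plus 3 SD, cut at about 20% in these data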;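 note: 0% = DMSO wells while the 100% control is not disclosed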
proKLK7 act: proKLK7 zymogen activators, primary screen, biochemical, fluorescence intensity. purified proKLK7, EDANS-DABCYL substrate fluorescence; 100% is mature enzyme control, 0% vehicle. activation, % at 7 µM. 370,000 compounds, 0.9% hits. AID 652039, 2013;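 active = activation above the mean of all tested compounds plus 3 SD, computed per campaign excluding outliers beyond control limits, cut at about 13% in these data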
Target sequence (P49862 whole entry, looked up): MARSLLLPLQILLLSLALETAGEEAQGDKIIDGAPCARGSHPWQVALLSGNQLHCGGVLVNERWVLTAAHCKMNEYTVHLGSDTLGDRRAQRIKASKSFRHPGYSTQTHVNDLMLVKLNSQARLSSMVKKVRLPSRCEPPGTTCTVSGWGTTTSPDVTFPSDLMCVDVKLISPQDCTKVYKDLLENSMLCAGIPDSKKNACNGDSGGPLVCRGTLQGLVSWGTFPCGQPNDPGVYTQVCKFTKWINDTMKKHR
Ecoli rRNA inh: reduced GFP signal of wild-type E. coli, primary screen, bacterial rRNA inhibitor project, GFP/RFP fluorescence, OD600, single point; E. coli WT GFP vs humanized-ribosome RFP mutants, 24 h; hits give low values; DMSO median 0, no signal -100; 350,000 compounds, 1.6% hits; GFP signal change (wild-type ribosome), % (concentration not given with the values);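 active = significant combined selectivity score with lowered wild-type GFP, culture density cut under 30%, mutant RFP and density less affected; inactive = any of these conditions unmet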
ADAM17 inh: ADAM17 inhibitors, primary screen, biochemical, QFRET; Disintegrin and metalloproteinase domain-containing protein 17 (Homo sapiens), P78536; recombinant ADAM17, EDANS/DABCYL FRET peptide cleavage; inhibition, % at 6.95 µM; 370,000 compounds, 0.83% hits; AID 720648, 2013;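 active = inhibition above the mean of compounds lying between control limits plus 3 SD, set per campaign, cut at about 8.5% in these data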;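 note: 0% = DMSO-only wells as the low control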
FGF22 binding: binders of human FGF22 protein, primary screen, FGF22 synaptogenesis inhibitor project, biophysical, thermal shift, single point | activity (Tm shift, normalised), % at 9.99 µM | 340,000 compounds, 1.5% hits | Fibroblast growth factor 22 (Homo sapiens), Q9HCT0 | recombinant FGF22 thermal shift, SYPRO orange fluorescence; percent of sucrose octasulfate shift, DMSO zero;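 active = mean Tm shift, scaled 0 neutral to 100 positive control, at about 1.3% or above, every replicate too, limit read from the data; inconclusive = no clear call, values can overlap the other calls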
Target sequence (Q9HCT0 whole entry, looked up): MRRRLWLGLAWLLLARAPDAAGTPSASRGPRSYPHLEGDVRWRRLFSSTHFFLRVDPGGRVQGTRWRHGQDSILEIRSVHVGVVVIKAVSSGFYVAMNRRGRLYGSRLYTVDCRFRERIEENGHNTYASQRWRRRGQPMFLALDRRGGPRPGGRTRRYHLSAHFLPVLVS
AID977621: growth inhibition of wild-type GFP E. coli, dose response, H69 mutant RFP, cherry-pick | shares compounds with Ecoli rRNA inh | activity change, negative = inhibition at 50 µM | 1,900 tested, under 10 active | E. coli wild-type GFP strain growth, fluorescence, 24 h;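 active = Wild-type ribosome reporter drop at least double the humanized mutant ribosome reporter drop, growth loss under a set limit; inconclusive = no clear call, values can overlap the other calls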;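 note: wild-type GFP and H69 mutant RFP strains grown together 50/50 in each well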
AID977628: E. coli growth inhibition, wild-type GFP versus h24 humanized RFP strain, dose response, h24 mutant RFP vs wild-type GFP, cherry-pick | activity change, negative = inhibition at 50 µM | E. coli WT GFP strain growth, fluorescence, 24 h | shares compounds with Ecoli rRNA inh | 1,900 tested, under 10 active;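 active = compound lowering the normal-ribosome reporter at least twice as much as the humanized-ribosome reporter, growth loss under a set limit; inconclusive = no clear call, values can overlap the other calls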;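 note: wild-type GFP and h24 humanized RFP strains co-cultured 1 to 1 per well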
Starred values were filed as active, the others as inactive; ? = inconclusive; / = not tested or not shown.

SMILES	ADAM10 inh	proKLK7 act	Ecoli rRNA inh	ADAM17 inh	FGF22 binding	AID977621	AID977628
CC(=O)c1cccc(NC(=O)C2CCCN(S(C)(=O)=O)C2)c1 (centres undefined)	-4	0	-27*	-4	0	2.1	1.1
CC(C)(C)c1cc(-c2n[nH]c(=S)n2-c2ccc(Cl)cc2)n[nH]1	0	0	-31*	-3	0	?	/
COc1ccc(NC(=O)N(C)C[C@H]2Oc3c(NS(=O)(=O)c4ccccc4)cccc3C(=O)N([C@H](C)CO)C[C@H]2C)cc1	/	/	-2	/	/	/	/
Cc1ccc2nc(-c3ccc(Cl)cc3)c(Cc3ccccc3C(F)(F)F)n2c1	-20	0	-16*	-6	0	-2.3	-2.8
O=S(=O)(Cc1ccc(Cl)cc1)CC(O)COCc1ccccc1 (centres undefined)	0	-1	-8	-2	1	/	/
Nc1ccc(C(=O)OCCCc2nc3cc4ccccc4cc3[nH]2)cc1	2	1	-17*	0	0	0.46	-0.53
Cc1cccc(C)c1NC(=O)CNC(=O)C(C)N1CCN(c2cccc(Cl)c2)CC1 (centres undefined)	-7	0	-22*	1	0	/	-16
CN(C(=O)c1cccc(NC(=O)Cc2cccc(NC(=O)C3CCN(C(=O)CCc4ccccc4)CC3)c2)c1)C1CC1	-3	0	-38*	-2	0	/	?
CC(=O)N1C[C@@H]2C(c3ccccc3)[C@H](C1)N2C(C)=O (some centres undefined)	/	/	0	/	/	/	/
Cc1cc(=O)n2c(ccc3ccccc32)c1C#N	-4	0	/	-1	/	/	/
COc1cc(C(=O)Nc2cccc(C)n2)ccc1OCC(=O)N1CCOCC1	-9	0	4	-1	0	/	/
CN1CCCC1CCNc1ccc2sc3ccccc3c(=O)c2c1 (centres undefined)	-15	0	-1	-3	0	/	/
Nc1ccccc1C#CC(=O)c1ccccc1	-8	0	-23*	-2	0	/	?
COc1cccc2c1Oc1cc([N+](=O)[O-])cc(N(C)C(C)=O)c1C=C2	4	0	-17*	2	0	/	?
C[C@H]1CN(C)C(=O)c2cc(N)ccc2O[C@H]1CN(C)S(C)(=O)=O	/	/	1	/	/	/	/
CC(C)C(=O)Nc1ccc2c(c1)C(=O)N(C)[C@@H]1CC[C@@H](CC(=O)NCC3CC3)O[C@@H]1CO2	/	/	3	/	0	/	/
C[C@H]1CN([C@@H](C)CO)C(=O)c2cc(C#Cc3cccnc3)cnc2O[C@@H]1CN(C)Cc1ccncc1	/	/	-1	/	0	/	/
Fc1ccc(-c2nc3ccc(Cl)cn3c2Cc2cccc(Cl)c2)cc1	-20	0	-21*	-5	0	8.2	-17
Cc1ccc(S(=O)(=O)Nc2ccc3c(c2)C(=O)N([C@@H](C)CO)C[C@@H](C)[C@H](CN(C)C(=O)c2ccccc2)OCCCC[C@@H](C)O3)cc1	/	/	-23*	/	/	8.2	1.2
COCC#Cc1ccc([C@H]2[C@@H](CO)N3C(=O)CN(C(=O)Nc4cc(F)ccc4F)C[C@H]23)cc1	/	/	3	/	/	/	/
COc1ccccc1C1CCN(C(=O)c2ccco2)CC1	-1	0	-23*	-3	0	-4.1	?
COc1ccc(C#Cc2ccc([C@@H]3[C@@H](CO)N4CCCCN(C(=O)Nc5ccccc5F)C[C@H]34)cc2)cc1	/	/	-35*	/	-1	-5	?
COc1cccc(-c2ccc([C@@H]3[C@H](CO)N4CCCCN(S(=O)(=O)c5cccs5)C[C@@H]34)cc2)c1	/	/	-46*	/	-1	/	?
COc1ccc2c3c([nH]c2c1)[C@@H](CO)N(Cc1ccccn1)CC31CCN(C(=O)c2ccccn2)CC1	/	/	3	/	0	/	/
C=CCN(c1ccccc1)S(=O)(=O)c1cccc2cccnc12	-8	-1	-24*	-4	0	2.3	/
